GALR2 antag: blocks the human galanin receptor 2. O43603. GALR2-expressing cells, antagonist mode. inhibition, % at 4 µM. 0.39% of 140,000 active. AID 828;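 note: cells stimulated with galanin 1-16 at roughly its EC80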
Target sequence (O43603 whole entry, looked up): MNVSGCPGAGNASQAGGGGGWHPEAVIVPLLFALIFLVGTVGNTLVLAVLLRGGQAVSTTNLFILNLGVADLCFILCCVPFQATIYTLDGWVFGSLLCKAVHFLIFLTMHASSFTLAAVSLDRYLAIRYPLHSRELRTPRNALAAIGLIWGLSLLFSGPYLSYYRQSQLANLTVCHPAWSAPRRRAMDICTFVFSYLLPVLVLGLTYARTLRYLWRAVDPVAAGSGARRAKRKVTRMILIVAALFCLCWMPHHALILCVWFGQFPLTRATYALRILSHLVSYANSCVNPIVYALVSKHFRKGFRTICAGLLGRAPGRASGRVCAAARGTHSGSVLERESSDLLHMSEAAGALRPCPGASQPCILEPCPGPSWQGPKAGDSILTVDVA
S1P2 blocker: S1P2 (human) receptor antagonism | inhibition, % at 5 µM | cell-based S1P2 antagonist assay, inhibition at 5 uM | O95136 | 0.21% of 97,000 active; in the data active = inhibition above about 45%;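 note: CRE beta-lactamase reporter cells expressing human S1P2 stimulated with S1P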
GALR2 ag: agonists of human galanin receptor 2 (GALR2); O43603; GALR2-expressing cells, agonist activation read-out; activation, % (no concentration beside the values); 0.48% of 140,000 active; AID 803; in the data active = activation above about 5%, passing the limit was not always enough
S1P2 ag: agonists of human S1P2 receptor; activation, % at 4.5 µM; 0.46% of 97,000 active; S1P2-expressing cell line, agonist reporter read-out; AID 729; O95136; in the data active = activation above about 16%
hDAT+cocaine: human DAT dopamine uptake with cocaine, either direction; Q01959; LLC-PK1 hDAT cells, [14C]-dopamine uptake with cocaine IC80; actives deviate in either direction; B-score at 10 µM; 1.3% of 110,000 active;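 active = Z score or B-score, a plate-position-corrected score, falls beyond the plate's 99.7% confidence bounds, in either direction; inactive = both scores lie inside the 99.7% bounds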
GALR2 ag confirm: confirmation of human galanin receptor 2 (GALR2) agonists; shares compounds with GALR2 ag; GALR2-expressing cells, agonist activation; activation, % at 5.6 µM; 10% of 460 active; AID 864; in the data active = activation above about 8.4%
BLA act counter: activates beta-lactamase reporter in GALR2 agonist counterscreen | shares compounds with GALR2 ag | CHO NFAT-bla reporter, beta-lactamase FRET activation | activation, % at 5.6 µM | 10% of 460 active;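 active = activation above the screen-wide mean activation plus 3 SD, cut at about 8% in these data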
GALR2 blk conf: confirmation of human galanin receptor 2 (GALR2) antagonists; shares compounds with GALR2 antag; GALR2-expressing cells, antagonist mode, inhibition; inhibition, % at 4 µM; 60% of 480 active;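 note: cells stimulated with galanin at about its EC80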
BLA inhib ctr: beta-lactamase inhibition, GALR2 counterscreen; shares compounds with GALR2 antag; CHO NFAT-BLA reporter, beta-lactamase FRET, thapsigargin-stimulated; inhibition, % at 4.2 µM; 36% of 480 active;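 active = inhibition above the mean inhibition across tested compounds plus 3 SD, cut at about 27% in these data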
Large screens that a line does not name were inactive (follow-up assays come after a bar, where shown). Sampled rows, rich in hits. Any-hit rate of the full collection: about 2.1%. Cut-off read from the data, not from the text of the source, unless noted: active = inhibition above about 27%; inactive = the rest.

CCn1c(COc2ccc3c(c2)CCCC3)nnc1SCC(=O)Nc1ccc(C(=O)OC)cc1	none (no result: S1P2 blocker, S1P2 ag, hDAT+cocaine)
COC(=O)CN1C2(C#N)CCCCC2CC2CCCCC21C#N (configuration not stated)	none
Cc1cc(N2CCOCC2)ccc1/C=C\[N+](=O)[O-]	none (no result: S1P2 blocker, S1P2 ag, hDAT+cocaine)
COc1cc(CNCCc2ccc(S(N)(=O)=O)cc2)ccc1OCc1ccc(Cl)cc1	none
Cc1cccc(NC(=O)/C(C#N)=C/c2cn(CC(=O)NCc3ccco3)c3ccccc23)c1C	GALR2 ag 29 (no result: S1P2 blocker, S1P2 ag, hDAT+cocaine) | GALR2 ag confirm 11 | BLA act counter 8.2
CCCCn1c(SCC(=O)c2cc(OC)ccc2OC)nc2cc(S(N)(=O)=O)ccc21	GALR2 ag 68 (no result: S1P2 blocker, S1P2 ag) | GALR2 ag confirm inactive | BLA act counter inactive
Cc1cc(C)c(NC(=O)/C(=C/c2ccccc2)c2ccccc2)c(C)c1	none (no result: S1P2 blocker, S1P2 ag, hDAT+cocaine)
Cc1nn(C)c(C)c1/C=N/NC(=O)CCn1cc([N+](=O)[O-])cn1	GALR2 ag 92 (no result: S1P2 blocker, S1P2 ag, hDAT+cocaine) | GALR2 ag confirm inactive | BLA act counter inactive
CCNc1cc(=O)n(C)c(=O)n1C	none
Cn1nnnc1SCC(=O)N1CCN(c2ccc(Cl)cc2)CC1	none (no result: hDAT+cocaine)
CCSc1nnc(-c2cccnc2)n1-c1ccc(C)c(Cl)c1	none | GALR2 ag confirm inactive | BLA act counter inactive
C=CCOc1ccc(C2/C(=C(\O)c3ccc(F)cc3)C(=O)C(=O)N2CCCN(C)C)cc1 (configuration not stated)	GALR2 ag 8.3 | GALR2 ag confirm inactive | BLA act counter inactive
COc1ccccc1-c1cc(C(F)(F)F)nc(S(=O)(=O)CCCC(=O)N2CCOCC2)n1	none | GALR2 ag confirm inactive | BLA act counter inactive
CCN(CC)CC(C)OC(=O)COc1ccc(OC)cc1 (configuration not stated)	none
CCOC(=O)/C(C#N)=C\C1=C(N2CCCC2)CC(C)(CC)OC1 (configuration not stated)	none
CCOCc1cc(C)[nH]c(=O)c1C#N	none (no result: hDAT+cocaine)
COc1cc2nc3c4ccccc4n(CC#N)c3nc2cc1OC	none
CCN(CC)S(=O)(=O)c1ccc(-c2nnc(SCC(C)=O)o2)cc1	none | GALR2 ag confirm inactive | BLA act counter inactive
Cc1ccccc1Nc1nc(N)nc(COC(=O)c2cccc(S(=O)(=O)N(C)C)c2)n1	none (no result: S1P2 blocker, S1P2 ag, hDAT+cocaine)
CC1=C/C(=N\OS(=O)(=O)c2ccccc2)C(C(C)C)=CC1=O	GALR2 antag 47, GALR2 ag 9.6 (no result: S1P2 blocker, S1P2 ag, hDAT+cocaine) | GALR2 ag confirm 11 | BLA act counter inactive | GALR2 blk conf 52 | BLA inhib ctr 29
CC1CN(CC(=O)c2c(N)n(Cc3ccccc3)c(=O)n(C)c2=O)CC(C)O1 (configuration not stated)	GALR2 ag 44 | GALR2 ag confirm inactive | BLA act counter inactive
CCCCC(=O)N/N=C/c1sccc1C	none (no result: S1P2 blocker, S1P2 ag, hDAT+cocaine)
CCCCc1c(C)nn(-c2nnc3c4ccccc4n(CC)c3n2)c1C	none
CCCCC(=O)Nc1cccc(NC(=O)c2ccc(Br)o2)c1	none | GALR2 ag confirm inactive | BLA act counter inactive
Cc1cccc(C(=O)Nc2ccccc2SCC2CSc3nc4ccccc4c(=O)n32)c1 (configuration not stated)	none (no result: hDAT+cocaine)
CCOC(=O)COc1ccc(Br)cc1C1NC(=O)NC(C)=C1C(=O)NCc1ccccc1 (configuration not stated)	none
Cc1cc(C)c(NC(=O)CCCC(=O)O)c(Cl)c1	GALR2 ag 13 | GALR2 ag confirm inactive | BLA act counter inactive
Cc1cccc(C2=NN(c3ccc(Br)cc3)[C@@H](C(=O)N3CCOC3=O)[C@@H]2c2ccc(F)cc2)c1	GALR2 ag 9.8 (no result: S1P2 blocker, S1P2 ag) | GALR2 ag confirm inactive | BLA act counter inactive
COC(=O)c1ccc(-n2nnnc2SC)cc1	GALR2 ag 15 | GALR2 ag confirm inactive | BLA act counter inactive
Cc1nc2ccccc2n2c(-c3ccccc3)c3c(=O)n(C)c(=O)n(C)c3c12	none
O=C(Nc1cccc(C(F)(F)F)c1)c1cc(-c2ccc(F)cc2)on1	none | GALR2 ag confirm inactive | BLA act counter inactive
O=C1OCCN1C(=O)[C@H]1[C@H](c2ccc(Cl)cc2)C(c2cccc(Cl)c2)=NN1c1ccccc1	GALR2 ag 23 (no result: S1P2 blocker, S1P2 ag) | GALR2 ag confirm 10 | BLA act counter 19
CCCn1nc(NC(=O)c2cccs2)c2cc3cc(OC)ccc3nc21	none | GALR2 ag confirm inactive | BLA act counter inactive
CCCCNc1nc(=S)[nH]c2cc(OC)c(OC)cc12	none
Brc1ccc(-c2ccc(/C=N/Nc3nc4ccccc4[nH]3)o2)cc1	GALR2 antag 29, GALR2 ag 23 (no result: S1P2 blocker, S1P2 ag, hDAT+cocaine) | GALR2 ag confirm 9.5 | BLA act counter 17 | GALR2 blk conf inactive | BLA inhib ctr inactive
NC(=O)c1sc2cc(C(F)(F)F)cnc2c1-c1cccs1	none
Cn1nccc1C(=O)Nn1cnnc1	GALR2 ag 20 | GALR2 ag confirm inactive | BLA act counter inactive
COc1ccc(C(=O)NN(C)c2nc(-c3ccccc3)nnc2C(F)(F)F)cc1	none (no result: hDAT+cocaine)
COc1ccc(Nc2nnc(-c3ccc(C)cc3)c3ccccc23)cc1C(=O)N1CCCCC1	none (no result: S1P2 blocker, S1P2 ag, hDAT+cocaine)
CC1CCN(Cc2nnnn2-c2cccc([N+](=O)[O-])c2)CC1	none (no result: S1P2 blocker, S1P2 ag, hDAT+cocaine)
CC(C)(C)C(=O)NC(=S)Nc1cc(C(F)(F)F)ccc1N1CCOCC1	none | GALR2 ag confirm inactive | BLA act counter inactive
O=C(Cn1c2ccccc2c(=O)c2ccccc21)Nc1ccccc1F	GALR2 ag 15 (no result: S1P2 blocker, S1P2 ag, hDAT+cocaine) | GALR2 ag confirm inactive | BLA act counter inactive
COC(=O)c1sccc1NC(=O)CN(C)NS(=O)(=O)c1ccc(F)cc1	none | GALR2 ag confirm inactive | BLA act counter inactive
CC(C)C(CO)NC(=O)CC(=O)NC(CO)C(C)C (configuration not stated)	none
O=C(NCc1cccs1)C1CCC(=O)N1C1CCCCC1 (configuration not stated)	none
CC(=O)c1nn(-c2ccc(Br)cc2)cc1C(=O)c1ccccc1	GALR2 ag 8.6 (no result: S1P2 blocker, S1P2 ag, hDAT+cocaine) | GALR2 ag confirm inactive | BLA act counter inactive
Cn1c(=O)c(Nc2ccc(O)cc2)c2c3c(cccc31)C(=O)c1ccccc1-2	none (no result: S1P2 blocker, S1P2 ag, hDAT+cocaine)
CC1=C(C)[N+](=O)C2CCCCC2N1[O-] (configuration not stated)	none
CCOc1ccccc1NC(=O)N1CCCC(c2nc3c(nnn3Cc3ccc(C)cc3)c(=O)[nH]2)C1 (configuration not stated)	none
COc1ccc(OCCN2CCN(C3CC(=O)N(CCC(C)C)C3=O)CC2)cc1 (configuration not stated)	none

From PubChem BioAssay
